Among the data in ChEMBL document CHEMBL3988442, “University of Dundee, Small-Polar-MMV Screening Library” (2021) are Percent Effect values, retold here.

For experiment [1], the target named is T1, Aspartate--tRNA(Asp/Asn) ligase (Mycobacterium tuberculosis (strain ATCC 25618 / H37Rv)) (UniProt P9WFW3). Note: in the data most compounds retested in dose-response had high values.
T1 sequence (whole entry): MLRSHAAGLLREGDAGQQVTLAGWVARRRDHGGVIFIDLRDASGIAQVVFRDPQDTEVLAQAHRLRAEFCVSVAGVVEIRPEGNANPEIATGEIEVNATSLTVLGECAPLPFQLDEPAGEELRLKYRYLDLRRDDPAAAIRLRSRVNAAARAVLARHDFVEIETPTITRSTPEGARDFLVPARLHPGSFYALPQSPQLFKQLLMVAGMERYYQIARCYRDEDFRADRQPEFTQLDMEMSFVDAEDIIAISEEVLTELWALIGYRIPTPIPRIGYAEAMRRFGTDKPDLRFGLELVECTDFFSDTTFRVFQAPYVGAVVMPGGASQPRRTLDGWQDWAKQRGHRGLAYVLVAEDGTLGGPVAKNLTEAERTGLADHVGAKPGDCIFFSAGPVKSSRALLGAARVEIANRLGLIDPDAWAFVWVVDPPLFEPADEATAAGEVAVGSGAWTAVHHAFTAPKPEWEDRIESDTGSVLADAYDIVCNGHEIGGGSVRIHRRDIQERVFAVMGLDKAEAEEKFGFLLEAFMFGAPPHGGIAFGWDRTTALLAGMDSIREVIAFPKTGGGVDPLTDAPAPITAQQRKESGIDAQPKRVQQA
Description: Assay for Asp RNA synthetase-1 from Mycobacterium tuberculosis. Type of experiment: functional. Also noted: scale not given: direction of the effect not stated beside the values. The following applies: 30 µM.

Experiment [2] has as its target Shiga toxin 2 (Escherichia coli O157:H7) (UniProt P09385+P09386). Kind of experiment: E. coli 0.157:H7 Shiga Toxin SOP - stx2 screening assay. More on the design: scale not given: direction of the effect not stated beside the values. The experiment is classed as functional. As to conditions: 30 µM.

Turning to `CCc1nc(CN2CCCN(C(=O)COCC3CC3)CC2)cs1`, the values for the Percent Effect in experiment [1] and in experiment [2] were -3.19% and -49.1%, respectively.
For `O=C(Cc1ccccc1)N1CCC2(CC(=O)N(c3cccc(F)c3)C2)C1` (stereo not drawn) the same measures were -1.85% and 10.2%.
As for `CC(C(=O)Nc1cccc(N2CCCCC2)c1)n1cncn1` (stereo not drawn), the results for the Percent Effect in experiment [1] and in experiment [2] were 2.19% and 2.83%, respectively.
The like results for `Cc1nc(CN2CCN(C(=O)c3ccn(C)c(=O)c3)CC2)cs1` were, in that order, 4.03% and -43.8%.
For `COc1ccc(CN2CCOC3(CCCN(c4nnc(C)o4)C3)C2)cc1` (stereo not drawn) the same measures were -5.88% and 7.44%.
The like results for `Cc1nc(N)sc1C(=O)N1CCCC(c2nccn2CCCN(C)C)C1` (stereo not drawn) were, in that order, -0.893% and 12.2%.
In the case of `CC(C)C(=O)N1CCN(C(=O)c2cc(C(C)C)on2)[C@H]2CS(=O)(=O)C[C@H]21`, the Percent Effect in experiment [1] is -1.39%; in experiment [2], -14.2%.
For `O=C(c1cccc(CN2CCCC2)c1)N1CCCC(n2cncn2)C1` (stereo not drawn) the same measures were 11.7% and 14%.
The like results for `CC(C)(C)c1n[nH]cc1CN1CCc2nc3ccsc3c(=O)n2CC1` were, in that order, -0.849% and 12.6%.
Regarding `CCc1ncc2c(n1)CN(Cc1nnc(C)o1)CC2`, the Percent Effect was -4.37% in experiment [1] and -16.2% in experiment [2].
For `Cc1ccccc1[C@@H]1CN(C(=O)c2ccc3[nH]nnc3c2)C[C@H]1C(=O)O` the same measures were 2.17% and -15.8%.
For `CCOCC1CN(S(C)(=O)=O)Cc2cnn(CC3CCOCC3)c21` (stereo not drawn) the same measures were 5.17% and -7.39%.
The like results for `CCC1CN(c2nnc(C)c(C)c2C#N)CCO1` (stereo not drawn) were, in that order, 0.1% and 11.9%.
For `CCc1nc(CN2CCN(C(=O)COCc3ccccc3)CC2)no1`, the figures for the Percent Effect in experiment [1] and in experiment [2] were -1.88% and 2.35%, respectively.
The like results for `CC(C)NC(=O)N1CCN(Cc2ccccn2)CC2(CC(=O)N(C)C2)C1` (stereo not drawn) were, in that order, -0.228% and -14.2%.
Turning to `COc1cc(C(=O)N2CCC(c3n[nH]c(C4CC4)n3)CC2)ccc1C`, the values for the Percent Effect in experiment [1] and in experiment [2] were -0.859% and 3.06%, respectively.
The like results for `CC(C)c1nn(C)c(N(C)C)c1CNCc1cccc(CN(C)C)c1` were, in that order, 2.36% and 31.8%.
For `Cc1cccc(CN2C[C@@H]3CN(C(=O)c4ccsc4)C[C@@H]3C2=O)c1` the same measures were 2.59% and -27.2%.
With `CCOC(=O)[C@]12CCCN(Cc3nccs3)C[C@H]1CN(CCN(C)C)C2`, the Percent Effect in experiment [1] was 6.19%; in experiment [2] it was -7.56%.
The like results for `Cc1csc(N2CCN(C(=O)CCc3nccs3)CC2)n1` were, in that order, 2.49% and 7.79%.
Regarding `COc1ccc(C2=CCN(C(=O)C3CCCN(C(N)=O)C3)CC2)cc1` (stereo not drawn), the results for the Percent Effect in experiment [1] and in experiment [2] were 1.94% and 26.5%, respectively.
For `Cc1cc(NC(=O)CN2CCCC2c2noc(C3CC3)n2)no1` (stereo not drawn) the same measures were 0.92% and -26.9%.
For `O=C(NC1CC1)[C@@H]1CCO[C@@H]2CCN(C3CCOCC3)C[C@H]21` the same measures were 5.8% and -34.3%.
The like results for `Cn1nccc1C1CCN(Cc2csc(-c3ncccn3)n2)CC1` were, in that order, 5.92% and -10.6%.
In the case of `CC(NC(=O)NCCCc1n[nH]c(N)c1C#N)c1ccccc1` (stereo not drawn), the figures for the Percent Effect in experiment [1] and in experiment [2] were 1.03% and -17.6%, respectively.
The like results for `CCc1nccn1-c1cncc(C2CCCN2Cc2ccc(F)cc2)n1` (stereo not drawn) were, in that order, 1.57% and -28.9%.
In the case of `c1csc(-c2nc(CN3CCOC(Cn4cncn4)C3)co2)c1` (stereo not drawn), the results for the Percent Effect in experiment [1] and in experiment [2] were 21.8% and 19.9%, respectively.
For `CCOC(=O)N1CCN(C(=O)c2ccc3ccn(C)c3c2)CC1` the same measures were -0.585% and 1.39%.
The like results for `CN(Cc1ccc2c(c1)OCCO2)C(=O)NCCc1cnn(C)c1` were, in that order, 3% and 26.7%.
For `Cc1cccc(-c2nc(CN3CCCCC3Cn3cncn3)no2)c1` (stereo not drawn) the same measures were -2.9% and 15.3%.
As to `Cc1ccc(NC2CCN(C(=O)c3c(C)noc3C)CC2)nn1`, the Percent Effect was -3.12% in experiment [1] and 7.22% in experiment [2].
The like results for `Cc1cnn(CC2CCCN2C(=O)c2ccc(C(N)=O)cn2)c1` (stereo not drawn) were, in that order, -2.92% and 11.5%.
`Cc1cnn(CC2CN(Cc3nc4ccccc4nc3C)CCO2)c1` (stereo not drawn): the values for the Percent Effect in experiment [1] and in experiment [2] were -3.52% and -0.0617%, respectively.
For `Cc1ccc(-c2cccc(-c3ccn(CCN4CCCC4)n3)c2)nn1` the same measures were -1.26% and -13.8%.
For `Cc1cc(CN(C)C(=O)c2ccnc(N(C)C)c2)no1`, the Percent Effect in experiment [1] is -3.84%; in experiment [2] it was -18.4%.
For `CC(C)NC(=O)[C@@H](NC(=O)N1CCN(c2ccc(Cl)cc2)CC1)C(C)C` the same measures were -2.11% and -49%.
The like results for `c1ccc(-c2nc(CN3CCCC3Cn3cncn3)cs2)cc1` (stereo not drawn) were, in that order, 0.143% and 5.25%.
The like results for `CCn1ccnc1CN1CCN(CC(O)c2ccccc2)CC1` (stereo not drawn) were, in that order, -5.63% and -31%.
In the case of `COc1c(C2CCCN2C(=O)c2ccnc(N(C)C)c2)c(C)nn1C` (stereo not drawn), the Percent Effect was determined as 2.59% in experiment [1] and 25.8% in experiment [2].
The like results for `CN(C)C(=O)CN1C[C@@H]2CC[C@H](C1)N(C(=O)CCn1cncn1)C2` were, in that order, 1.04% and -6.26%.
For `COc1ccc(OC)c(Sc2ncccc2C(=O)N(C)CCC#N)c1` the same measures were -6.44% and 13.3%.
Regarding `CC(=O)N1CCCC1c1nccnc1Nc1cccc(C)n1` (stereo not drawn), the Percent Effect in experiment [1] is 1.07%; in experiment [2], -5.74%.
The like results for `Cc1cc(CN2CCC(CNC(=O)c3nccc4ccccc34)C2)[nH]n1` (stereo not drawn) were, in that order, 8.37% and -22.4%.
For `CC(=O)Nc1ccc(S(=O)(=O)NC(=O)CCC2CCCO2)cc1` (stereo not drawn) the same measures were 2.52% and -2.77%.
Regarding `COc1cc(N2CCCC(c3nccn3CCN(C)C)C2)nc(N)n1` (stereo not drawn), the Percent Effect in experiment [1] is -3.58%; in experiment [2] it was 23.8%.
For the molecule `CS(=O)(=O)N1CC[C@H]2O[C@H](C(=O)NCCc3ccncc3)CC[C@H]21`, the Percent Effect was 7.02% in experiment [1] and -26% in experiment [2].
For `Cc1cc(C)n(CC2CCCN2C(=O)c2cc[nH]n2)n1` (stereo not drawn) the same measures were -3.22% and -26.2%.
For `CCOc1ncccc1C(=O)N1CCCC1c1c(C)nn(C)c1OC` (stereo not drawn) the same measures were -0.602% and -8.49%.
For `O=C(NCc1cccnc1-n1cccn1)C1CC(=O)N(CC2CC2)C1` (stereo not drawn) the same measures were -2.05% and 10.1%.
On to `CN(Cc1ccc(F)cc1)CC1(O)CCN(C(=O)c2cccn2C)C1` (stereo not drawn), for which the Percent Effect is -4.54% in experiment [1] and -9.28% in experiment [2].
For `CCOc1ccc(NC(=O)NCc2csc(NC)n2)cc1C` the same measures were -0.262% and -26.6%.
With `CN(C)C(=O)CS(=O)(=O)Cc1cc(Cl)c2c(c1)OCO2`, the Percent Effect is 0.927% in experiment [1] and 25.6% in experiment [2].
For `Cc1ccc(C(CNC(=O)NCc2cc[nH]n2)N2CCOCC2)o1` (stereo not drawn) the same measures were 0.256% and -34.1%.
The like results for `CCN1CCC(CNC(=O)C2(c3cccc(C)c3)CC2)C1` (stereo not drawn) were, in that order, 2.87% and 1.34%.
For `CC(C)(C)c1n[nH]c(C2CN(C(=O)CCc3cscn3)CCO2)n1` (stereo not drawn) the same measures were -2.97% and 7.94%.
`COCc1c(C(=O)O)nnn1Cc1cccc(C(F)(F)F)c1`: the Percent Effect was -5.23% in experiment [1] and -31% in experiment [2].
The like results for `COC1CCN(C(=O)CCc2c(C)nc3ccnn3c2C)CC1` were, in that order, -6.77% and 21%.
For `O=C(c1ccnnc1)N1C[C@H](Oc2cccnc2)[C@H]2OCCC[C@H]21` the same measures were 2.1% and 3.62%.
For `CNc1cc2c(nn1)CCN(C(=O)c1ccoc1)C2` the same measures were 0.663% and 28.5%.
For `Cc1occc1C(=O)N1CCC2(CC1)NC(=O)CC2c1cnn(C)c1` (stereo not drawn), the Percent Effect in experiment [1] is -0.199%; in experiment [2], -2.15%.
Consider `CC(=O)N1CCC(Oc2ccc(C#N)cn2)CC1`, for which the Percent Effect in experiment [1] was -4.74%; in experiment [2], -70.8%.
The like results for `CN(Cc1ccco1)C(=O)CN1CCCCC1Cn1cccn1` (stereo not drawn) were, in that order, -0.346% and -5.72%.
The like results for `Cn1cc(-c2nc(CN3CCN(CCO)CC3)cs2)cn1` were, in that order, -2.15% and 22.1%.
The like results for `Cc1ccn(-c2ccccc2NCc2cccnc2C)n1` were, in that order, -3.62% and 0.821%.
In the case of `Nc1nccc(N2CCC(Cc3ccccc3Cl)(C(=O)O)CC2)n1`, the Percent Effect was -0.368% in experiment [1] and -4.46% in experiment [2].
The like results for `CCOCC1CN(C(=O)CS(C)(=O)=O)Cc2cnn(C)c21` (stereo not drawn) were, in that order, 1.19% and -6.98%.
For the molecule `CNc1cc(N2CCCC2CNCc2ccc(Cl)o2)ncn1` (stereo not drawn), the Percent Effect in experiment [1] is -2.44%; in experiment [2] it was 26.8%.
For `c1cc(-c2noc(CN3CCn4c(nnc4C4CC4)C3)n2)co1` the same measures were -0.544% and 0.987%.
The like results for `O=C(c1ccccn1)N1CCN(c2ccc(-c3cccnc3)nn2)CC1` were, in that order, -6.42% and -48.3%.
The like results for `CCN1CC(C(=O)N2CCC(Oc3ccccc3C)CC2)CC1=O` (stereo not drawn) were, in that order, -1.25% and -32.1%.
Turning to `O=C(c1cccc(Cn2ccnc2)c1)N1CCCC(n2ccnc2)C1` (stereo not drawn), the figures for the Percent Effect in experiment [1] and in experiment [2] were -0.874% and -7.22%, respectively.
For `O[C@H]1[C@H](n2cc(-c3cccnc3)nn2)c2ccccc2C12CCNCC2` the same measures were -2.48% and 7.64%.
The like results for `Cc1cc(C)n(CC(C)CNC(=O)[C@@H](C)NC(=O)OC(C)(C)C)n1` (stereo partly drawn) were, in that order, -1.38% and 9.62%.
On to `O=C(CC1CC1)NCc1cc(=O)n2c(n1)CN(Cc1ccoc1)CCC2`, for which the Percent Effect in experiment [1] was -2.64%; in experiment [2], -17%.
